MPTP inh = inhibitors of mitochondrial permeability transition pore | isolated mouse mitochondria, Ca2+ swelling absorbance, 30 min | inhibition, % at 10 µM | 1.4% of 360,000 active | AID 602449;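 active = inhibition of 50% or more, scaled per plate between neutral and stimulator controls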;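 also: 0% = DMSO wells given calcium and 100% = 1 mM EGTA wells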
aDG glyco up = alpha-DG glycosylation activation. Pro5-aDG cells, alpha-DG glycosylation AlphaScreen (IIH6); 0% Pro5, 100% B10-LARGE cell signal. activation, % at 10 µM. 0.22% of 360,000 active;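 active = activation of at least 8% versus controls, or a plate z-score of at least 8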;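 also: Pro5 are CHO cells carrying HIG-tagged alpha-DG that lacks glycosylation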
H9c2 protect = protects H9c2 cardiomyocytes from peroxide injury; protection from H2O2 cell death, % at 20 µM; H2O2 injury protection, ATPLite, 2 h; AID 588492; 0.63% of 360,000 active;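 active = compounds giving at least 50% protection of heart cells from peroxide-induced death in the single-dose screen, raw or plate-pattern-corrected value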;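 also: 0% = DMSO wells with peroxide and 100% = DMSO wells without peroxide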
Mot1-301 SUMO = SUMOylation pathway inhibition by Mot1-301 growth rescue; S. cerevisiae Mot1-301 growth rescue, ATP luminescence, 38.5C; percent above DMSO median, 100 means doubled; growth rescue, % at 18.8 µM; 1% of 320,000 active; AID 2716;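 active = every valid replicate shows activation above 250% relative to neutral control wells; inactive = the rest, any valid replicate at or below 250%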;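 also: OY570 slx delta 5 strain wells were the positive control but not used for scaling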
Yeast superoxide = lowers age-related superoxide in aged yeast cells; S. cerevisiae aged cells, superoxide DHE fluorescence; hits give low values; superoxide response (% of plate mean), % at 10 µM; 0.18% of 330,000 active;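 active = superoxide response under a set limit, about three screen SD below normal, cut at about 65% in these data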;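 also: yeast aged for seven days with compound at 30 °C before DHE staining; 100% = average MFI of all compound-treated wells on the plate with controls excluded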
FAS-TE inh = inhibitors of human fatty acid synthase thioesterase domain; recombinant FAS-TE, OMFH fluorogenic substrate, fluorescence endpoint; P49327; 0.67% of 360,000 active; inhibition, % at 15 µM;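 active = compounds whose normalised, plate-corrected inhibition of enzyme fluorescence in the single-dose primary screen is 50% or more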;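 also: 0% = DMSO with enzyme and 100% = substrate without enzyme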
Target sequence (P49327 whole entry, looked up, the tested form may be a part): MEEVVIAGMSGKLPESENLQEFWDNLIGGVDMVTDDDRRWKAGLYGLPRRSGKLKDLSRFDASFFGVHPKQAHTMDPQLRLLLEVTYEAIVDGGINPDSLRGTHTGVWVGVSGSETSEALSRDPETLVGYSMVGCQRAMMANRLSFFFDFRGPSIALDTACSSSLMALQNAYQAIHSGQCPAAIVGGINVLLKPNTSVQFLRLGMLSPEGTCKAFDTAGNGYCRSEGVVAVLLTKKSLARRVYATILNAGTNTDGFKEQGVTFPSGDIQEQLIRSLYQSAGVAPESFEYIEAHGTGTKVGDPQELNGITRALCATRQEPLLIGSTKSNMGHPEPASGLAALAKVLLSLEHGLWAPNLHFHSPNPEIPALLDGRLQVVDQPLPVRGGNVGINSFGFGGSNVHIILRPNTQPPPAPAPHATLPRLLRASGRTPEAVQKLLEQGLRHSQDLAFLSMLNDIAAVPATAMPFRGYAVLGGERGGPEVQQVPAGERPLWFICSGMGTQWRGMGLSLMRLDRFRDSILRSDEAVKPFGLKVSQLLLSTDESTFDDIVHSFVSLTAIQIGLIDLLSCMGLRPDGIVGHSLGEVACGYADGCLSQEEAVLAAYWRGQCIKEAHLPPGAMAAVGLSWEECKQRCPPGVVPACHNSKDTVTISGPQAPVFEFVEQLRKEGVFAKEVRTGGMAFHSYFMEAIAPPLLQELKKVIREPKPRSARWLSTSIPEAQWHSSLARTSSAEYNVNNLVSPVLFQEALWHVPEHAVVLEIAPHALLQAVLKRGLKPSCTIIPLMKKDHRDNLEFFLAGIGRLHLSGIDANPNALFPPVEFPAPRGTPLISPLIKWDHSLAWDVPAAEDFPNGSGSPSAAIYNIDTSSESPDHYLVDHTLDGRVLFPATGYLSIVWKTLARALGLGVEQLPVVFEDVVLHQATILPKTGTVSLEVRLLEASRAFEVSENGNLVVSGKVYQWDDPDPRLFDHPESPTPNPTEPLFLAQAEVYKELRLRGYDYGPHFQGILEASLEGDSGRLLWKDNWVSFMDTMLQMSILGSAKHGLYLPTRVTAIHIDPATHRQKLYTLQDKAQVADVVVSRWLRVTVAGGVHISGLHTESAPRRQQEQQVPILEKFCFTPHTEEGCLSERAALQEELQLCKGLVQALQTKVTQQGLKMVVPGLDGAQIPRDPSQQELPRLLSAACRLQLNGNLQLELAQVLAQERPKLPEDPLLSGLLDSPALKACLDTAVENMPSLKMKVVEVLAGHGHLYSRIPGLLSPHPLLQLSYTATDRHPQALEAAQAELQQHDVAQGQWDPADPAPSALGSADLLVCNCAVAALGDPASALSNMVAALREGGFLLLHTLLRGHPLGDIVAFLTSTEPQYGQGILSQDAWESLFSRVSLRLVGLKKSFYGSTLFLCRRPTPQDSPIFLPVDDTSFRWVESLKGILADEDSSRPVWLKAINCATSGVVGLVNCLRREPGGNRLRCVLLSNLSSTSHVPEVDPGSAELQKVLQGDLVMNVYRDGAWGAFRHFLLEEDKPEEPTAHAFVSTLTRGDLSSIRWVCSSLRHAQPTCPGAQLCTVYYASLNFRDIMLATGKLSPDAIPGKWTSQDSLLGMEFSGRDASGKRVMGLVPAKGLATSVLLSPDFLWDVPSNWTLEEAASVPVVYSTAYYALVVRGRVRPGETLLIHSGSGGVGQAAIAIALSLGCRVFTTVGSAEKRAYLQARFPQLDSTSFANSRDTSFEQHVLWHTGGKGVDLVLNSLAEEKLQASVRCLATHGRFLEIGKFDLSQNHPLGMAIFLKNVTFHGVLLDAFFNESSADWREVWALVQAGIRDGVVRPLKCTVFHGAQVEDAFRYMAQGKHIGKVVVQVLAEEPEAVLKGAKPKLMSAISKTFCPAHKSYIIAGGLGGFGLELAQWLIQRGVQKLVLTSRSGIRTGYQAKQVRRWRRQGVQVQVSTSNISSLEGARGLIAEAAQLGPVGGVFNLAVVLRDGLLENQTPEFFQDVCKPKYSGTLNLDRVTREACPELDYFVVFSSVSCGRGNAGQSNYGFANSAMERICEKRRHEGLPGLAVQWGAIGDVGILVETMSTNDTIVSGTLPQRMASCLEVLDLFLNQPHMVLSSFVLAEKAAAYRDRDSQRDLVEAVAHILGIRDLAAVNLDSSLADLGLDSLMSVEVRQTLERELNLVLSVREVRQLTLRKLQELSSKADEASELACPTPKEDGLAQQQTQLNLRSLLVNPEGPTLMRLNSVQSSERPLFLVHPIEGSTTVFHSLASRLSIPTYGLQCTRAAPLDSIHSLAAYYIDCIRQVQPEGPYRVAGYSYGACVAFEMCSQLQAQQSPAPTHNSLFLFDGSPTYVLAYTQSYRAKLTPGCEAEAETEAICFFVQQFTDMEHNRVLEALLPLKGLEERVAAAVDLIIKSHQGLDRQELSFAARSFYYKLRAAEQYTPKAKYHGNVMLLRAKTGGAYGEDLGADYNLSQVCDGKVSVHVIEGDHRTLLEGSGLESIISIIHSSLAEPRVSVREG
MPTP counter = mitochondrial membrane potential, counter-screen. shares compounds with MPTP inh. isolated mitochondria, Rhodamine 123 fluorescence. inhibition, % at 10 µM. 78% of 5,000 active. AID 624504; in the data active = inhibition above about 22%;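 also: 0% = DMSO vehicle and 100% = positive control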
MPTP abs DR = MPTP inhibition, dose response swelling confirmation. 58% of 780 active. shares compounds with MPTP inh. IC50, µM. isolated mitochondria swelling, absorbance. AID 651561; in the data active = IC50 below about 20 µM
MPTP counter DR = active in counter-screen for permeability transition pore inhibitors; isolated mitochondria counterscreen, fluorescence read-out; 49% of 780 active; IC50, µM; shares compounds with MPTP inh; in the data active = IC50 below about 80 µM
An asterisk follows results filed as active; nt = no result shown. Rows were chosen to be rich in hits. Some 3.8% of all compounds tested hit in one or more screens of this group.

SMILES	MPTP inh	aDG glyco up	H9c2 protect	Mot1-301 SUMO	Yeast superoxide	FAS-TE inh	MPTP counter	others
CCc1ccc(C2C(C#N)=C(N)SC(N)=C2C#N)cc1	74*	1	-4	-1	98	-68	82*
O=C1c2cccc3cccc(c23)C(=O)N1CCN1CCN(CC(O)COc2ccc3ccccc3c2)CC1 (stereo not given)	3	0	-7	-35	99	-8	nt
CCOC(=O)c1ccc(NC(=S)Nc2ccccc2)cc1	88*	0	-2	-13	85	2	95*
Nc1nc2cc3c(cc2cc1C(=O)NCc1ccc(F)cc1)OCO3	86*	2	nt	nt	nt	-4	95*
N#CC(=Cc1ccnc2ccccc12)c1ccccc1	-1	0	-11	nt	nt	15	nt
COc1ccc(CNC(=O)c2cccc3c(-c4cccc(C(N)=O)c4)coc23)cc1OC	86*	1	-8	nt	nt	-7	83*
CC1(C)CC(c2nc(-c3ccc(Cl)cc3)cs2)CCS1 (stereo not given)	78*	0	-19	4	85	27	0	MPTP abs DR=>100;MPTP counter DR=58*
Cc1ccc(NC(=O)CSc2nn(-c3ccc(Cl)cc3)c(=S)s2)cc1S(=O)(=O)N(C)C	86*	0	-7	1	107	28	81*
CC(=O)c1cn(CCOc2cc(C)ccc2C)c2ccccc12	97*	1	-12	10	85	3	83*
O=C(CSc1nc2ccccc2c(=O)[nH]1)Nc1ccccc1O	-3	0	23	17	87	-5	nt
Cc1cccc(OCCCCc2c(C)n[nH]c2C)c1C	54*	1	-14	-8	98	4	83*
CCN1CCN(CCCNC(=O)Cn2nc(C)n3nc(-c4ccccc4)cc3c2=O)CC1	0	0	0	11	76	-5	nt
CC(C)c1ccc(C(C)NC(=S)NC2CCCCC2)cc1 (stereo not given)	28	2	-7	-23	100	22	nt
CCOC(=O)c1ccc(Oc2cn[nH]c2-c2ccc(O)cc2O)cc1	55*	1	-14	-1	131	-146	26*
O=C(Nc1cccnc1)Nc1cc(Cl)cc(Cl)c1	89*	2	-28	-4	91	6	98*
C=CCc1cccc(/C=N/NC(=O)CNc2ccccc2)c1O	1	0	34	-20	110	19	nt
O=C(Nc1ccc(Nc2ccccc2)cc1)c1ccc(Cl)cc1[N+](=O)[O-]	7	0	-10	15	99	22	nt
O=C(N/C(=C/c1ccc(F)cc1)C(=O)N1CCOCC1)c1ccco1	0	0	4	nt	nt	0	nt
COc1ccc(CC(=O)Nc2nc(-c3ccc(F)c(F)c3)cs2)cc1	0	0	0	83	109	36	nt
Oc1c(Cl)cc(Cl)cc1/C=C/c1ccc2cccc(O)c2n1	98*	0	-26	8	87	13	74*
O=C1C=C(NCc2ccccc2)CCC1	0	0	1	-14	109	-9	nt
Cc1[nH]n(-c2ncc(-c3ccccc3)s2)c(=O)c1C(c1ccc(Cl)cc1)C(C#N)C#N (stereo not given)	103*	0	0	18	120	11	25*
CCOC(=O)c1sc(NC(=O)c2cccc(S(=O)(=O)N(CC)CC)c2)cc1C	51*	6	-4	-1	91	-1	11	MPTP abs DR=>100;MPTP counter DR=<2.5*
CCCN1CCC(NC(=O)Cc2ccccc2C)CC1	0	0	12	-14	100	-8	nt
CCn1cc(CN2CCC(C(=O)Nc3ccc(Oc4ccccc4F)cc3)CC2)c(C)n1	1	2	-3	-6	102	-2	nt
SMILES	MPTP inh	aDG glyco up	H9c2 protect	Mot1-301 SUMO	Yeast superoxide	FAS-TE inh	MPTP counter	others
NC(CCc1ccccc1)c1csc(NC(=O)Nc2cccc(C(F)(F)F)c2)n1 (stereo not given)	6	-1	-32	nt	nt	-31	nt
Cc1c(C)c2c(c(C)c1O)CC[C@@](C)(CCC[C@H](C)CCC[C@H](C)CCCC(C)C)O2	1	0	4	35	93	11	nt
Cc1cccc(C)c1N1CCN(C(c2cc3ccccc3o2)c2nnnn2C(C)(C)C)CC1 (stereo not given)	87*	1	nt	nt	nt	26	57*
N#CCCN(C(=O)CSc1nc2ccccc2c(=O)[nH]1)c1ccc(F)cc1	-1	1	48	2	121	-5	nt
Cc1ccc(S(=O)(=O)N2[C@@H](c3cccc(C)c3)C(C(=O)O)=C[C@H]2C(C)(C)C)cc1	1	0	11	42	101	-6	nt
Cc1cccc(OCCCSc2nc3ccccc3[nH]2)c1	51*	0	-25	192	96	6	64*
CCOc1ccc(OCCNC(=O)c2cc(C3CC3)nc3c2cnn3C(C)C)cc1	0	0	1	nt	nt	22	nt
CCOc1ccccc1NC(=O)CCn1nc(C)c(S(=O)(=O)N2CCCCC2)c1C	-1	0	-1	-3	95	0	nt
Cc1ccc(OCCC(=O)Nc2ccc(F)c(Cl)c2)cc1	67*	0	-4	15	99	32	64*
Cc1ccc(NC(=O)c2ccc(Cl)c(N3C(=O)C=CC3=O)c2)cc1	84*	-1	-36	24	101	8	86*
CCOc1ccc(NC(=O)Cn2nnc(C(=O)NCc3ccc4c(c3)OCO4)c2N)cc1	1	0	-20	-18	85	-9	nt
Cc1ccccc1-n1nc(C(=O)c2cccs2)cc(-c2nc3ccccc3[nH]2)c1=N	91*	0	-14	8	104	15	98*
O=C(Cc1sc(-c2ccccc2)nc1-c1ccccc1)Nc1ccc(Cl)cc1	69*	0	-14	nt	118	28	6	MPTP abs DR=12*;MPTP counter DR=<2.5*
COc1cc(CNn2nnnc2N)cc(Br)c1OCc1c(Cl)cccc1Cl	52*	2	-11	-13	100	5	30*
CCCn1c(NC(=O)c2ccc([N+](=O)[O-])o2)nc2ccccc21	2	0	36	-12	106	1	nt
